# Reference: PubChem BioAssay (Tox21)
# Values joined by “and” are separate entries in the source; they are usually repeats but may differ in a detail not shown here. Equal entries are not always repeated. Results filed as inconclusive are left out. Where a call stands in place of a potency, no number is given. Where a structure was tested more than once in an assay, its records may differ in their call. Active and inactive are the calls of the source. Calls come from the whole dose curve; as a rule, active = well fitted curve in the direction sought with a large enough effect in the repeat runs; inconclusive = weak or mixed curves; inactive = no such curve, though single readings can be large; an effect the other way counts as inactive or inconclusive.
# How the values were obtained:
# [1] = A CellTox Green Cytotoxicity Assay to monitor cytotoxicity in HepG2 cells - 0 hour (AID 1224882); note: nearly all actives have a fitted effect of over 35% in size; note: potency is the fitted concentration of half-maximal effect
# Outline: (§1)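 Read-out is fluorescence of a cyanine dye excluded from live cells that stains DNA of dead HepG2 cells, with signal proportional to cytotoxicity. Plates were read at 0, 8, 16, 24, 32 and 40 h after compound addition.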
# [2] = A CellTox Green Cytotoxicity Assay to monitor cytotoxicity in HepG2 cells - 32 hour (AID 1224883); note: nearly all actives have a fitted effect of over 50% in size; note: potency is the fitted concentration of half-maximal effect
# Outline: as §1
# [3] = A CellTox Green Cytotoxicity Assay to monitor cytotoxicity in HEK293 cells - 8 hour (AID 1224884); note: nearly all actives have a fitted effect of over 35% in size; note: potency is the fitted concentration of half-maximal effect
# Outline: (§2)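 Nonlytic real-time cytotoxicity: HEK293 + CellTox Green reagent plated, 5 h preincubation, pintool compound addition (23 nL in DMSO), 37 C for 40 h, fluorescence measured at successive time points.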
# [4] = qHTS RealTime-Glo MT Cell Viability Assay in HepG2 cells - 16 hour (AID 1224885); note: nearly all actives have a fitted effect of over 50% in size; note: potency is the fitted concentration of half-maximal effect
# Outline: (§3)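 HepG2 suspension premixed with RealTime-Glo reagents is plated at 600 cells per well and left 5 h at 37 C/5% CO2. Compounds in DMSO then go in, and bioluminescence reflecting viable cell number is recorded over 40 h.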
# [5] = qHTS RealTime-Glo MT Cell Viability Assay in HEK293 cells - 24 hour (AID 1224886); note: nearly all actives have a fitted effect of over 50% in size; note: potency is the fitted concentration of half-maximal effect
# Outline: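 Reads taken at 0, 8, 16, 24, 32 and 40 h from the same wells. HEK293 cells (600/well) carried RealTime-Glo reagents from seeding, with compound added after a 5 h settle at 37 C.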
# [6] = qHTS RealTime-Glo MT Cell Viability Assay in HEK293 cells - 8 hour (AID 1224887); note: nearly all actives have a fitted effect of over 50% in size; note: potency is the fitted concentration of half-maximal effect
# Outline: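 Cells were seeded together with NanoLuc luciferase and a prosubstrate that viable cells reduce to a luciferase substrate. After a 5 h incubation at 37 C/5% CO2, compounds were added and luminescence was measured repeatedly during 40 h of treatment.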
# [7] = A CellTox Green Cytotoxicity Assay to monitor cytotoxicity in HEK293 cells - 16 hour (AID 1224888); note: nearly all actives have a fitted effect of over 35% in size; note: potency is the fitted concentration of half-maximal effect
# Outline: as §2
# [8] = qHTS RealTime-Glo MT Cell Viability Assay in HepG2 cells - 0 hour (AID 1224889); note: nearly all actives have a fitted effect of over 50% in size
# Outline: as §3
# [9] = A CellTox Green Cytotoxicity Assay to monitor cytotoxicity in HepG2 cells - 8 hour (AID 1224890); note: nearly all actives have a fitted effect of over 45% in size; note: potency is the fitted concentration of half-maximal effect
# Outline: as §1
# [10] = A CellTox Green Cytotoxicity Assay to monitor cytotoxicity in HEK293 cells - 32 hour (AID 1224881); note: nearly all actives have a fitted effect of over 40% in size; note: potency is the fitted concentration of half-maximal effect
# Outline: as §2
SMILES,Potency [1],Potency [2],Potency [3],Potency [4],Potency [5],Potency [6],Potency [7],Potency [8],Potency [9],Potency [10]
CC(=O)CC(C)=O,inactive,inactive,inactive,inactive,inactive,inactive,inactive,inactive,inactive,–
O=C(O)c1cccc(C(=O)O)c1,inactive,inactive,–,inactive,inactive,inactive,inactive,inactive,inactive,inactive
COC(=O)[C@H]1[C@H]2C[C@@H]3c4[nH]c5cc(OC)ccc5c4CCN3C[C@H]2C[C@@H](OC(=O)c2cc(OC)c(OC)c(OC)c2)[C@@H]1OC,inactive,inactive,–,–,4.89 µM (active) and 6.34 µM (active) and 8.49 µM (active),–,inactive,inactive,inactive,inactive
CC(N)=O,inactive,inactive,inactive,inactive,inactive,inactive,inactive,inactive,inactive,–
O=Cc1ccc(Cl)cc1,inactive,inactive,–,inactive,inactive,–,inactive,inactive,inactive,inactive
CCCCC/C=C/CC1CC(=O)OC1=O (stereo not drawn),inactive,inactive,–,–,inactive,inactive,–,inactive,inactive,inactive
CN(C)c1ccc(C(=C2C=CC(=[N+](C)C)C=C2)c2ccccc2)cc1,inactive,–,inactive,10.7 µM (active) [middle of 4 runs],2.39 µM (active) [middle of 4 runs],13.8 µM (active) and 10.7 µM (active) and 13.4 µM (active),–,inactive,21.9 µM (active) and 8.49 µM (active),15.1 µM (active) [middle of 4 runs]
COc1nc(C)nc(Cl)c1NC1=NCCN1,inactive,inactive,–,inactive,inactive,–,inactive,inactive,inactive,inactive
CCOc1ccc2c(c1)C(C)=CC(C)(C)N2,inactive,inactive,–,inactive,inactive,inactive,inactive,inactive,inactive,inactive
CCc1cc(C(C)(C)C)c(O)c(C(C)(C)C)c1,inactive,inactive,–,inactive,inactive,inactive,–,inactive,inactive,21.9 µM (active)
CNC1(C)C2CCC(C2)C1(C)C (stereo not drawn),–,–,inactive,–,inactive,–,inactive,inactive,–,inactive
CCN(CC)CCOc1ccc(/C(=C(\Cl)c2ccccc2)c2ccccc2)cc1,inactive,17.7 µM (active) and 21.3 µM (active),–,31.6 µM (active) and 23.9 µM (active),12.6 µM (active) and 21.3 µM (active),12.6 µM (active) and 21.3 µM (active),35.4 µM (active),inactive,35.4 µM (active) and 21.3 µM (active),28.1 µM (active) and 23.9 µM (active)
OCCN1CCNCC1,inactive,inactive,–,inactive,7.9 µM (active),–,inactive,inactive,inactive,inactive
CC(C)(C)NC(=O)[C@@H]1CN(Cc2cccnc2)CCN1C[C@@H](O)C[C@@H](Cc1ccccc1)C(=O)N[C@H]1c2ccccc2C[C@H]1O,inactive,inactive,–,inactive,inactive,inactive,inactive,inactive,inactive,inactive
Cc1occc(=O)c1OC(=O)C(C)C,inactive,inactive,–,–,inactive,–,inactive,inactive,inactive,inactive
CCCCCCCCCCCCCC[P+](CCCC)(CCCC)CCCC,inactive,19.4 µM (active) and 15.5 µM (active),–,21.8 µM (active) and 15.5 µM (active),387 nM (active) and 616 nM (active),24.4 µM (active) and 19.5 µM (active),17.3 µM (active) and 19.5 µM (active),inactive,24.4 µM (active) and 19.5 µM (active),12.2 µM (active) and 17.4 µM (active)
C#CC(C)(CC)OC(=O)c1ccccc1C(=O)O (stereo not drawn),inactive,inactive,–,inactive,inactive,inactive,inactive,inactive,inactive,inactive
Nc1cc(S(=O)(=O)O)cc2cc(S(=O)(=O)O)cc(O)c12,inactive,inactive,–,inactive,inactive,–,inactive,inactive,inactive,inactive
CC(C(O)c1ccc(O)cc1)N1CCC(Cc2ccccc2)CC1 (stereo not drawn),inactive,inactive,–,–,inactive,inactive,inactive,inactive,inactive,inactive

SMILES,Potency [1],Potency [2],Potency [3],Potency [4],Potency [5],Potency [6],Potency [7],Potency [8],Potency [9],Potency [10]
CCCCN(CCO)CCCC,inactive,inactive,–,–,inactive,–,inactive,inactive,inactive,inactive
Cc1scc2c1N(C(=O)CN1CCN(C)CC1)c1ccccc1NC2=O,inactive,inactive,inactive,inactive,inactive,inactive,inactive,inactive,inactive,–
CCCCCCCCCCCCc1ccccc1O,inactive,19.5 µM (active),–,–,43.1 µM (active) and 49 µM (active),43.1 µM (active) and 38.9 µM (active),43.1 µM (active) and 38.9 µM (active),inactive,inactive and 21.9 µM (active),43.1 µM (active) and 38.9 µM (active)
C=C(C)C1CC=C(C)C(OC(C)=O)C1 (stereo not drawn),inactive,inactive,–,inactive,inactive,–,inactive,inactive,inactive,inactive
CC(C)(C)c1cc(C(C)(C)C)c(O)c(C(C)(C)C)c1,inactive,–,–,inactive,inactive,inactive,–,inactive,inactive,54.9 µM (active) and 34.7 µM (active)
COc1ccc(CCN2CCC(Nc3nc4ccccc4n3Cc3ccc(F)cc3)CC2)cc1,inactive,19.9 µM (active) and 9.52 µM (active),44.6 µM (active) and 26.8 µM (active),28.1 µM (active) and 21.3 µM (active),6.3 µM (active) and 10.7 µM (active),12.6 µM (active) and 9.52 µM (active),35.4 µM (active) and 26.8 µM (active),inactive,39.8 µM (active) and 23.9 µM (active),–
O=C1Nc2ccccc2C1(c1ccc(O)cc1)c1ccc(O)cc1,inactive,inactive,–,inactive,inactive,inactive,inactive,inactive,inactive,inactive
CC1COC(=O)O1 (stereo not drawn),inactive and 43.6 µM (active),inactive and 43.6 µM (active),–,inactive,inactive,–,inactive,inactive,inactive and 43.6 µM (active),inactive
CCOc1ccccc1C(N)=O,inactive,inactive,inactive,inactive,inactive,inactive,inactive,inactive,inactive,–
CC(C)CCOC(=O)c1ccc(N(C)C)cc1,inactive,inactive,inactive,inactive,inactive,inactive,inactive,inactive,inactive,–
Clc1ccc2c(c1)C(N1CCNCC1)=Nc1ccccc1O2,inactive,49 µM (active) and 26.8 µM (active),–,–,43.6 µM (active) and 26.8 µM (active),inactive,–,–,inactive,–
O=c1n(CC2CO2)c(=O)n(CC2CO2)c(=O)n1CC1CO1 (stereo not drawn),inactive,inactive,inactive,inactive,inactive,inactive,inactive,inactive,inactive,–
CC(C)(O)CCC(C)(C)O,inactive,inactive,–,inactive,inactive,–,inactive,inactive,inactive,–
CC(C)CCOCc1ccccc1,inactive,inactive,inactive,inactive,inactive,–,inactive,inactive,inactive,–
CCC(C)(C)C(=O)O[C@H]1C[C@@H](C)C=C2C=C[C@H](C)[C@H](CC[C@@H]3C[C@@H](O)CC(=O)O3)[C@H]21,inactive,38.9 µM (active) and 9.52 µM (active),–,–,–,–,inactive,–,inactive,–
Cc1ccnc2c1NC(=O)c1cccnc1N2C1CC1,inactive,inactive,inactive,–,inactive,–,inactive,inactive,inactive,–
CC[C@@H](N)CO,inactive,inactive,inactive,inactive,inactive,inactive,inactive,inactive,inactive,–
NCCCCCC(=O)O,inactive,inactive,inactive,–,inactive,–,inactive,inactive,inactive,–
